Measured values as given in PubChem BioAssay.
Several values for one entry are separate records, joined by “and”; a condition that tells them apart may be missing. Equal values may be shown once. Results filed as inconclusive are left out. Activity calls are given as the source filed them.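 How the source made its calls, unless noted: active means compounds that lower survival of HCT116 colon cancer cells in the luminescence readout, no numeric limit stated; inactive means the rest.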

Assays:
[1] = Wnt pathway potentiators raising nuclear beta-catenin – imaging, WNT3A-conditioned medium, mouse C2C12, NPC library, primary screen (AID 1117326; in the data active means nuclear beta-catenin stimulation mostly above about 4.2%, no sharp cut-off; inactive means mostly below about 10%); conditions: stronger effect = higher value
[2] = stimulators of insulin release from INS-1E, primary screen, cell-based, 5 mM glucose, NPC library (AID 1117329;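 active means compound raises insulin release from rat beta cells at 5 mM glucose, no numeric limit stated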); conditions: rat INS-1E insulin secretion, at 10 µM, stronger effect = higher value
[3] = growth inhibition of GSK3B-pretreated HCT116 cells – cell-based, CellTiter-Glo, 0.2 to 20 µM (AID 1117336;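 active means compounds lowering colon cancer cell viability after pretreatment blocking the GSK3B kinase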); conditions: HCT116 viability after GSK3B inhibitor, at 20 µM, stronger effect = higher value
[4] = inhibition of endothelial tube formation, primary screen, imaging, VEGF stimulated, CD31 staining, tube area, NPC library (AID 1117340;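 active means compound that reduces growth-factor-driven endothelial tube area in a mixed cell culture, no cutoff stated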); conditions: VEGF-stimulated ADSC/ECFC co-culture, at 10 µM, stronger effect = higher value
[5] = GLP1 release stimulators, primary, NCI-H716, NPC library (AID 1117341;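 active means compound raises GLP1 secretion from the human gut endocrine cells, with no numeric limit stated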); conditions: NCI-H716 cells, at 10 µM, stronger effect = higher value
[6] = HCT116 colon cancer cell growth inhibition, primary screen, CellTiter-Glo luminescence, NPC library (AID 1117342); conditions: at 20 µM (top of the series)
[7] = reduced SW480 viability measured with CellTiter-Glo, NPC library, primary (AID 1117343;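 active means compounds that lower viability of the colon cancer cells in the luminescence readout, with no numeric limit stated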); conditions: CellTiter-Glo luminescence; at 20 µM (top of the series) unless noted
[8] = NPC library primary testing for decreased DLD-1 cell viability via CellTiter-Glo (AID 1117346;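 active means compounds that lower survival of DLD-1 colon cancer cells in the luminescence readout, no cutoff given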); conditions: DLD-1 viability, CellTiter-Glo luminescence; at 20 µM (top of the series)
[9] = viability loss in pontine glioma line – cell-based, JHH-DIPG-1, MIPE4.0, CellTiter-Glo, qHTS, dose response (AID 1347062; cut-off not given, nearly all actives have AC50 up to about 27 µM); conditions: JHH-DIPG-1 viability, CellTiter-Glo ATP luminescence
[10] = viability loss in pontine glioma line – cell-based, SU-DIPG-IV, MIPE4.0, CellTiter-Glo, qHTS, dose response (AID 1347063; cut-off not given, nearly all actives have AC50 up to about 30 µM;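 further: compound exposure lasted 48 hours before the viability readout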); conditions: CellTiter-Glo ATP luminescence
[11] = MELAS cybrid and Rieske KO viability enhancers – cell-based, MELAS cybrids, Rieske KO mouse fibroblasts, CellTiter-Glo, primary screen (AID 1508586;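 active means mean z-score across replicates of 1.96 or higher in either the MELAS or the Rieske mutant cell line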;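 further: z relative to plate mean and SD of compound and empty wells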); conditions: low glucose
[12] = viability loss with induced miR-34 in A549 – imaging, A549 dox-inducible miR-34, nuclei and caspase counts, primary screen (AID 1347080;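 active means compounds whose cell count with miR-34 switched on is under 0.7 times the count with it off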); conditions: A549 miR-34 inducible, Hoechst nuclei count, 48 h
[13] = galactose survival enhancers in mitochondrial complex I cybrids – cell-based, galactose medium, ATP luminescence, primary screen (AID 1645843;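 active means z-score of at least 1.8 in each of two replicates, scored against plate mean and spread of sample wells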;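 further: positive z means more ATP and so rescue of galactose-driven cybrid death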); conditions: complex I mutant cybrid cells, 72 h, stronger effect = higher value
[14] = P. berghei load reduction in hepatocytes – cell-based, HepG2, luciferase luminescence, HepG2 viability, primary screen (AID 624349; in the data active means parasite load remaining mostly below about 12%, no sharp cut-off; inactive means mostly above about 10%;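 further: 100% = mean of DMSO negative control wells on the same plate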); conditions: P. berghei liver stage in HepG2, luciferase luminescence, concentration not given here; parasite load remaining: stronger effect = lower value; viability: measured here: HepG2 viability without parasites
[15] = target: NAD(+) hydrolase SARM1 (Homo sapiens) (UniProt Q6SZW1); experiment: blocking NAD cleavage by SARM1 SAM-TIR – cell lysate, NAD-Glo luminescence (AID 1508614;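 active means compound whose remaining NAD level is above about 45 nM, limit read from the data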); conditions: SAM-TIR HEK293T lysate NADase, at 1 µM, stronger effect = higher value
[16] = test system: Hepatitis C virus NS3 helicase; experiment: blockers of NS3h binding to ssDNA – biochemical, fluorescence polarization, LOPAC1280 library, primary screen (AID 687035; in the data active means inhibition above about 37%); conditions: Purified HCV NS3 helicase, Cy5-dT15 ssDNA binding fluorescence polarization; stronger effect = higher value; concentration not given here
[17] = compounds altering Cy5-DNA-NS3h complex signal – biochemical, LOPAC1280, artefact control for HCV NS3 helicase inhibitor project (AID 687037; call rule not given here); conditions: Cy5-DNA-NS3h complex fluorescence interference counterscreen
[18] = blockers of cellular phospholipid synthesis – cell-based, LOPAC library, screen 4, primary screen (AID 1347384; call rule not given here); conditions: animal cells, phospholipid biosynthesis inhibition screen; at 10 µM
[19] = MELAS cybrid survival, CellTiter-Glo 48 h, stronger effect = higher value
[20] = Rieske KO mouse fibroblast survival, CellTiter-Glo 72 h
[21] = stronger effect = lower value, cell number ratio, induced over uninduced
[22] = measured here: relative caspase fold change +Dox/-Dox
[23] = measured here: total cells with miR-34 induction, stronger effect = lower value
[24] = measured here: total cells without miR-34 induction

Sequence of NAD(+) hydrolase SARM1 (Homo sapiens) (Q6SZW1 whole entry, looked up): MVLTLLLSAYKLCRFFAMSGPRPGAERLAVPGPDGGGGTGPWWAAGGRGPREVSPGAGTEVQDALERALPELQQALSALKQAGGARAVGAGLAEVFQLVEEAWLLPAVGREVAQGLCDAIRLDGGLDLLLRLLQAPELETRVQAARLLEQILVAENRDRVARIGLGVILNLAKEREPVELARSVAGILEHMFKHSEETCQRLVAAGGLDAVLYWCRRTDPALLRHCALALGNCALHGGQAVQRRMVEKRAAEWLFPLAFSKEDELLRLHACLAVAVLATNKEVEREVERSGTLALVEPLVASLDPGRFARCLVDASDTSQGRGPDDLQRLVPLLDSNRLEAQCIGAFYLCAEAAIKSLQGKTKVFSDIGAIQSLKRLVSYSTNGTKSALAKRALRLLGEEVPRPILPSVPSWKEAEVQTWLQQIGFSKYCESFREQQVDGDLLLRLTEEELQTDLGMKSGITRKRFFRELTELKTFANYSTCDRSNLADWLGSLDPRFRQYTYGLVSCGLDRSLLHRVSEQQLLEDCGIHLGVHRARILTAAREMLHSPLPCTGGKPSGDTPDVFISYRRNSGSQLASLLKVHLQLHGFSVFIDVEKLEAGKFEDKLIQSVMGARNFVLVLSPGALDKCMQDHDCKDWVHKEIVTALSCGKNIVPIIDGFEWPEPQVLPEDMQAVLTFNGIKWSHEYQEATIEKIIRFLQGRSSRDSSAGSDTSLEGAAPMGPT

O=C(O)c1nc(=O)[nH]c(=O)[nH]1
0.2%: nuclear beta-catenin stimulation ([1]; stimulation, at 2 µM)
inactive: nuclear beta-catenin stimulation ([1]; at 10 µM) 0.4% | insulin secretion stimulation [2] -2.5% | viability decrease [3] -8.95% | tube area decrease [4] -8.3% | GLP1 secretion stimulation [5] 0.9% | inhibition of viability [6] -17.1% | viability decrease (inhibition) [7] 29% | viability decrease (inhibition) [8] 12.8% | outcome [9] | outcome [10]

Clc1cccc(C(c2ccc3nc[nH]c3c2)n2ccnc2)c1 (centres undefined)
-0.6%: nuclear beta-catenin stimulation ([1]; stimulation, at 2 µM)
inactive: nuclear beta-catenin stimulation ([1]; at 10 µM) 0.3% | insulin secretion stimulation [2] 1.6% | viability decrease [3] 11.8% | tube area decrease [4] 19.4% | GLP1 secretion stimulation [5] 0.1% | inhibition of viability [6] 43.2% | viability decrease (inhibition) [7] 44.6% | viability decrease (inhibition) [8] 33.5%

CN1C[C@H]2c3ccccc3Oc3ccc(Cl)cc3[C@@H]2C1
inactive: nuclear beta-catenin stimulation ([1]; at 10 µM) 0.7% | insulin secretion stimulation [2] 9% | viability decrease [3] 30.4% | tube area decrease [4] 28.3% | GLP1 secretion stimulation [5] 4.4% | inhibition of viability [6] 39.3% | viability decrease (inhibition) [8] 34.3% | outcome [9] | outcome [10] | z-score [11, 19] 0.874
0.408: z-score [11, 20]
active: viability decrease (inhibition) [7] 80.6%
-0.7%: nuclear beta-catenin stimulation ([1]; stimulation, at 2 µM)

CCCCCCCCCCCCCCCC(=O)O
1.12: fold change [12, 22]
5900: cell count [12, 23]
inactive: nuclear beta-catenin stimulation ([1]; at 10 µM) 0.3% | insulin secretion stimulation [2] 2.3% | viability decrease [3] 2.25% | tube area decrease [4] -25.4% | GLP1 secretion stimulation [5] 0.3% | inhibition of viability [6] -38.8% | viability decrease (inhibition) [7] 32.7% | viability decrease (inhibition) [8] 8.5% | fold change [12, 21] 1.03
1.7%: nuclear beta-catenin stimulation ([1]; stimulation, at 2 µM)
5710: cell count [12, 24]

COc1cccc(N(C)C(=S)Oc2ccc3c(c2)CCCC3)n1
-0.761: z-score [11, 20]
active: viability decrease (inhibition) [7] 54.5% | viability decrease (inhibition) [8] 55.4%
0.4%: nuclear beta-catenin stimulation ([1]; stimulation, at 2 µM)
inactive: nuclear beta-catenin stimulation ([1]; at 10 µM) 0.4% | insulin secretion stimulation [2] -2.1% | viability decrease [3] 48.8% | tube area decrease [4] 17.8% | GLP1 secretion stimulation [5] -2.3% | inhibition of viability [6] 13.6% | outcome [9] | outcome [10] | z-score [11, 19] 0.186

COc1cc(C(C)=O)ccc1OCCCN1CCC(c2noc3cc(F)ccc23)CC1
6850 and 7430: cell count [12, 23]
active: viability decrease [3] 66.1% | inhibition of viability [6] 80.7% | viability decrease (inhibition) [7] 100%
0.354 and 0.917: fold change [12, 22]
0.999 and 0.549: z-score [11, 20]
7670 and 8090: cell count [12, 24]
inactive: nuclear beta-catenin stimulation ([1]; at 10 µM) 1.5% | insulin secretion stimulation [2] 3.8% | tube area decrease [4] 16.7% | GLP1 secretion stimulation [5] 6.5% | viability decrease (inhibition) [8] 33.5% | outcome [10] | fold change [12, 21] 0.893 and 0.919 | z-score [11, 19] -0.601 and -0.433 | z-score [13] -1.19
0.5%: nuclear beta-catenin stimulation ([1]; stimulation, at 2 µM)

O=C(CS(=O)Cc1ccco1)NC/C=C\COc1cc(CN2CCCCC2)ccn1 (centres undefined)
inactive: nuclear beta-catenin stimulation ([1]; at 10 µM) -0.3% | insulin secretion stimulation [2] 4% | viability decrease [3] -4.8% | tube area decrease [4] 8% | GLP1 secretion stimulation [5] -0.5% | inhibition of viability [6] 2.2% | viability decrease (inhibition) [7] -8.8% | viability decrease (inhibition) [8] 6.7% | outcome [9] | outcome [10]
-0.8%: nuclear beta-catenin stimulation ([1]; stimulation, at 2 µM)

CC(=O)O[C@@]12CO[C@@H]1C[C@H](O)[C@@]1(C)C(=O)[C@H](O)C3=C(C)[C@@H](OC(=O)[C@H](O)[C@@H](NC(=O)OC(C)(C)C)c4ccccc4)C[C@@](O)([C@@H](OC(=O)c4ccccc4)[C@H]21)C3(C)C
0.541: z-score [11, 20]
inactive: parasite load remaining [14] 80.3% | insulin secretion stimulation [2] -0.6% | GLP1 secretion stimulation [5] -0.5% | fold change [12, 21] 0.999 | z-score [11, 19] -1.22 | remaining NAD [15] 10 nM | z-score [13] -0.435
0.907: fold change [12, 22]
114%: viability [14]
49.3%: nuclear beta-catenin stimulation ([1]; stimulation, at 2 µM)
2910: cell count [12, 23] | cell count [12, 24]
active: nuclear beta-catenin stimulation ([1]; at 10 µM) 66.2% | viability decrease [3] 71.8% | tube area decrease [4] 98.1% | inhibition of viability [6] 58.9% | viability decrease (inhibition) [7] 36.5% | viability decrease (inhibition) [8] 31.8%

CCCCC(CC)COC(=O)C(C#N)=C(c1ccccc1)c1ccccc1 (centres undefined)
inactive: nuclear beta-catenin stimulation ([1]; at 10 µM) -0.2% | insulin secretion stimulation [2] -1.3% | GLP1 secretion stimulation [5] -1.3% | inhibition of viability [6] 43.8% | viability decrease (inhibition) [7] 28.2% | outcome [9] | outcome [10] | remaining NAD [15] 10 nM
0.7%: nuclear beta-catenin stimulation ([1]; stimulation, at 2 µM)
active: viability decrease [3] 51.7% | tube area decrease [4] 19.7% | viability decrease (inhibition) [8] 56.9%

O=C(O)[C@H](O)c1ccccc1
5570: cell count [12, 24]
0.478: fold change [12, 22]
inactive: nuclear beta-catenin stimulation ([1]; at 10 µM) 3.7% | insulin secretion stimulation [2] -0.6% | viability decrease [3] -6.9% | tube area decrease [4] -9.1% | GLP1 secretion stimulation [5] 1.8% | inhibition of viability [6] -5.47% | viability decrease (inhibition) [7] -30.4% | viability decrease (inhibition) [8] -21.9% | fold change [12, 21] 0.975
3.1%: nuclear beta-catenin stimulation ([1]; stimulation, at 2 µM)
5430: cell count [12, 23]

C=CCc1cc(OC)c(O)c(C(=O)NCCO)c1
9220: cell count [12, 24]
inactive: nuclear beta-catenin stimulation ([1]; at 10 µM) 1.7% | insulin secretion stimulation [2] -0.7% | viability decrease [3] -4.9% | tube area decrease [4] 4.3% | GLP1 secretion stimulation [5] 0.4% | inhibition of viability [6] -7.7% | viability decrease (inhibition) [7] 33.7% | viability decrease (inhibition) [8] 1.9% | outcome [9] | outcome [10] | fold change [12, 21] 0.947 | z-score [11, 19] -0.166
0.662: fold change [12, 22]
8720: cell count [12, 23]
2.4%: nuclear beta-catenin stimulation ([1]; stimulation, at 2 µM)
0.363: z-score [11, 20]

COC(=O)[C@@H](N)Cc1ccc(O)c(O)c1
1.36: fold change [12, 22]
0%: nuclear beta-catenin stimulation ([1]; stimulation, at 2 µM)
10200: cell count [12, 24]
9830: cell count [12, 23]
inactive: inhibition [16] -2% | fluorescence ratio (interference) [17] 1 | nuclear beta-catenin stimulation ([1]; at 10 µM) 6.9% | insulin secretion stimulation [2] -2.6% | viability decrease [3] 22% | tube area decrease [4] 1.4% | GLP1 secretion stimulation [5] 5.5% | inhibition of viability [6] 8.3% | viability decrease (inhibition) [8] 15.2% | fold change [12, 21] 0.967 | outcome [18] | z-score [13] -1.02
active: viability decrease (inhibition) [7] 64.7%

CCCCc1ncc(/C=C(\Cc2cccs2)C(=O)O)n1Cc1ccc(C(=O)O)cc1
inactive: parasite load remaining [14] 50.8% | nuclear beta-catenin stimulation ([1]; at 10 µM) 0.4% | insulin secretion stimulation [2] 2.05% | viability decrease [3] 9.7% | tube area decrease [4] -11.7% | GLP1 secretion stimulation [5] -2.1% | inhibition of viability [6] 0% | viability decrease (inhibition) [7] -13.7% | viability decrease (inhibition) [8] -4.6% | fold change [12, 21] 1.04 and 0.815 | outcome [18] | z-score [11, 19] 0.334 | z-score [13] 0.525 and 0.34
110%: viability [14]
9790 and 10900: cell count [12, 24]
10200 and 8890: cell count [12, 23]
0.751 and 0.591: fold change [12, 22]
12.2%: nuclear beta-catenin stimulation ([1]; stimulation, at 2 µM)
-0.876: z-score [11, 20]
